According to PubChem BioAssay (NCI):
About 83,000 compounds went through this panel and 20% of them were active in at least one assay; those are over-represented in the sample as a whole.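 Treatment: one concentration, 48 hours, 96-well format. Scoring: percent growth, with anything below 10 considered active.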 Unmarked numbers belong to inactive results. Activity calls are given as the source filed them.

Columns and labels:
Experiment in all cases: NCI-60 one-dose screen, 48 h (100 = growth as untreated, 0 = no growth, -100 = all killed)
Conditions in all cases: 10 µM unless noted
NCI-H23 lung = test system: NCI-H23 lung
NCI-H226 lung = test system: NCI-H226 lung
NCI-H322M lung = test system: NCI-H322M lung
HOP-62 NSCLC = test system: HOP-62 NSCLC
NCI-H460 lung = test system: NCI-H460 lung
HOP-92 NSCLC = test system: HOP-92 NSCLC
NCI-H522 lung = test system: NCI-H522 lung
A549/ATCC NSCLC = test system: A549/ATCC NSCLC
786-0 renal = test system: 786-0 renal
COLO 205 colon = test system: COLO 205 colon

Structure (SMILES) | growth (NCI-H23 lung) | growth (NCI-H226 lung) | growth (NCI-H322M lung) | growth (HOP-62 NSCLC) | growth (NCI-H460 lung) | growth (HOP-92 NSCLC) | growth (NCI-H522 lung) | growth (A549/ATCC NSCLC) | growth (786-0 renal) | growth (COLO 205 colon)
O=[N+]([O-])c1ccc(N2c3ccncc3Sc3ccncc32)cc1 | 102% | 105% | 105% | 104% | 122% | 80.2% | 87.8% | 110% | 107% | 111%
C=C1C(=O)O[C@H]2[C@H]1CC/C(CNC(=O)/C=C/c1ccc(Cl)cc1Cl)=C\CC[C@@]1(C)O[C@@H]21 | -61.2% (active) | 64.2% | 73.9% | 17.2% | 2.98% (active) | -50.8% (active) | -84.2% (active) | 20.9% | -77.1% (active) | -65.5% (active)
COc1cc(-c2nn(-c3ccccc3)cc2-c2ccnc(NCCNS(=O)(=O)c3ccc(Cl)cc3)n2)ccc1Cl | 47.4% | 30.8% | 68.8% | 48% | 19% | 48.8% | 42.2% | 13.3% | 28.9% | 17.2%
O=C(CSc1nnc(-c2ccc(NC(=O)c3cccnc3)cc2)o1)N[C@@H](Cc1ccc(O)cc1)C(=O)O | 108% | 102% | 99.8% | 98% | 111% | 96.3% | 91% | 104% | 99.6% | 101%
Cc1ccc(Cl)cc1NC(=O)c1cc2ccccc2cc1O | -30.4% (active) | -35.6% (active) | -3.32% (active) | -23.8% (active) | -22.5% (active) | -10.5% (active) | -18% (active) | 13.9% | -6.83% (active) | 1.54% (active)
CCN(CC)CCN1C(=O)c2c(c(C)c3c(oc4cc(O)ccc43)c2C)C1=O | 92.7% | 29.2% | 89.1% | 93.1% | -69% (active) | 72.1% | -37.1% (active) | -65.3% (active) | -80.9% (active) | 12.8%
COc1ccc(/C=C/c2c(C(=O)/C=C/c3cccs3)c(C)nc3ccccc23)cc1 | 67.3% | 76% | 89.7% | 93.2% | 83.6% | 42.7% | 62.6% | 92.5% | 90.6% | 78.4%
Cc1ccc(/C=C/c2c(C(=O)/C=C/c3ccc(Cl)cc3)c(C)nc3ccccc23)cc1 | 2.79% (active) | -30.4% (active) | 51.7% | 3.89% (active) | -73.9% (active) | 0.669% (active) | 5.16% (active) | 78.8% | -17.5% (active) | 6.99% (active)
COc1cccc(-c2nn(-c3ccccc3)cc2-c2ccnc(NCCNC(=O)Nc3ccc(Cl)c(Cl)c3)c2)c1 | 19.7% | 50.5% | 48.1% | 5.85% (active) | 2.74% (active) | -1.01% (active) | -14.9% (active) | -18.3% (active) | -41.1% (active) | -37.4% (active)
COc1cc(Cn2ncc3ccc(NC(=O)c4cc5ccccc5oc4=N)cc32)cc(OC)c1OC | 80.8% | 88.6% | 89.6% | 64.9% | 91% | 71.9% | 20.3% | 50.7% | 68% | 55.1%
CCCCCCCC/C=C\CCCCCCCCOc1ccccc1CC(=O)NCC[N+](C)(C)C | 65.5% | 52.3% | 96.6% | 37% | 23.8% | 61.3% | 51.1% | 71.4% | 50.5% | -7.71% (active)
O=C1CCC2=C3C4CCCCC4C(=O)C4CCCC(OC2C1)C34 (stereo not given) | -12.9% (active) | 92.6% | 18% | 34.5% | -18.6% (active) | -2.29% (active) | -32.4% (active) | 48.9% | -9.63% (active) | 75.3%
CN(C)c1ccc(/C=C/C(=O)c2cccc(Nc3nc(Nc4ccccc4)nc(Nc4ccccc4)n3)c2)cc1 | 82.7% | 94% | 93.5% | 86.5% | 98.4% | 46.9% | 87.3% | 85.6% | 88.2% | 81.5%
Cc1cccc(Cc2cnc(NC(=O)/C=C/c3ccco3)s2)c1 | 28.2% | 50.3% | 37.8% | 23.7% | 3.34% (active) | 78% | -12% (active) | 20% | 36% | 2.49% (active)
